# Measured values reported in PubChem BioAssay (Tox21).
# Values joined by “and” are separate entries in the source; they are usually repeats but may differ in a detail not shown here. Equal entries are not always repeated. Records with an inconclusive call do not appear. Where a call stands in place of a potency, no number is given. Active and inactive are the calls of the source. Calls follow the shape of the dose curve; as a rule, active = well fitted cell-killing curve with a large enough effect in the repeat runs; inconclusive = weak or mixed curves, or effect the other way; inactive = no such curve, though single readings can be large or run the other way.
# Experiment: qHTS assay to identify small molecule antagonists of the sonic hedgehog signaling (Shh) pathway - cell viability counter screen (AID 1259367); also: nearly all actives have a fitted effect of over 55% in size
# Details: NIH/3T3 Gli1-Luc viability, CellTiter-Fluor, 24 h; series mostly up to 92.4 µM
# Summary of the method: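 NIH/3T3-derived Gli1-Luc reporter cells, 2,000/well, plated 4 hr before compound addition, then stimulated with conditioned medium for 24 hr at 37C. Viability measured in the same wells by CellTiter-Fluor fluorescence, reagent added at 23 hr for 1 hr.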
# Potency is read from the fitted curve at half-maximal effect.
row,SMILES,Potency
1,O=C(N/N=C/c1ccc([N+](=O)[O-])o1)c1cc([N+](=O)[O-])cc([N+](=O)[O-])c1O,10.6 µM (active)
2,CC(O)CN1CCN(CC(=O)[O-])CCN(CC(=O)[O-])CCN(CC(=O)[O-])CC1.[Gd+3] (stereo not given),inactive
3,CCOP(=O)(SC(C)CC)N1CCSC1=O (stereo not given),inactive
4,CCCCCCCCn1sccc1=O,4.34 µM (active)
5,C1CS1,inactive
6,CN(C)c1ccc(N=O)cc1,24.4 µM (active) and 27.3 µM (active)
7,CC(C)(C)NCC(O)c1cc(Cl)c(N)c(C(F)(F)F)c1 (stereo not given),9.44 µM (active)
8,CCC1CCC(=O)O1 (stereo not given),inactive
9,CC1(C)CC(=O)CC(C)(C)N1[O],inactive
10,O=C(O)C(Cl)(Cl)Br,inactive
11,CC1(C)[C@H](C(=O)O[C@H](C#N)c2cccc(Oc3ccccc3)c2)[C@@H]1C=C(Br)Br,inactive
12,Nc1ccccc1C(=O)OCCc1ccccc1,inactive
13,CN1CC[C@]23c4c5ccc(O)c4O[C@H]2[C@@H](O)CC[C@H]3[C@H]1C5,inactive
14,C[C@H]1O[C@H](OC2[C@@H](O)[C@@H](O)C(O)[C@H](O)[C@H]2O)[C@@H](N)C[C@@H]1N=C(N)C(=O)O (stereo not given in full),inactive
15,CC(C)c1ccc(OP(=O)(Oc2ccc(C(C)C)cc2)Oc2ccc(C(C)C)cc2)cc1,inactive
16,CCOP(=O)(O)C(N)=O,inactive
17,SCc1ccccc1,inactive
18,N#CC1(N=NC2(C#N)CCCCC2)CCCCC1,inactive
19,CC(C)(C)OOC(C)(C)CCC(C)(C)OOC(C)(C)C,inactive
20,CC(C)(C#N)C(C)(C)C#N,inactive
